Screens deposited in PubChem BioAssay by The Scripps Research Institute Molecular Screening Center.
Compounds with a hit are over-represented: about 1.2% of the library has one in this group of screens.
TLR9-MyD88 block: inhibitors of TLR9-MyD88 association in cells, primary screen, cell-based, CHO, BLA complementation, fluorescence; Toll-like receptor 9 (Homo sapiens) + Myeloid differentiation primary response protein …; CCF4 FRET ratio; AID 504734, 2011; 340,000 compounds, 0.21% hits; inhibition, % at 4.98 µM;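 active = inhibition above the mean over all tested compounds plus 3 SD, cut at about 21% in these data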
TLR4-MyD88 BLA: inhibitors of TLR4-MyD88 association in cells, primary screen, cell-based, HeLa CL3-4, BLA complementation, FRET ratio; Toll-like receptor 4 (Homo sapiens) + Myeloid differentiation primary response protein …; HeLa CL3-4 TLR4/MyD88 BLA complementation; inhibition, % at 8.4 µM; 200,000 compounds, 0.18% hits; AID 861, 2007; in the data active = inhibition above about 25%
Target sequence (O00206 whole entry, looked up): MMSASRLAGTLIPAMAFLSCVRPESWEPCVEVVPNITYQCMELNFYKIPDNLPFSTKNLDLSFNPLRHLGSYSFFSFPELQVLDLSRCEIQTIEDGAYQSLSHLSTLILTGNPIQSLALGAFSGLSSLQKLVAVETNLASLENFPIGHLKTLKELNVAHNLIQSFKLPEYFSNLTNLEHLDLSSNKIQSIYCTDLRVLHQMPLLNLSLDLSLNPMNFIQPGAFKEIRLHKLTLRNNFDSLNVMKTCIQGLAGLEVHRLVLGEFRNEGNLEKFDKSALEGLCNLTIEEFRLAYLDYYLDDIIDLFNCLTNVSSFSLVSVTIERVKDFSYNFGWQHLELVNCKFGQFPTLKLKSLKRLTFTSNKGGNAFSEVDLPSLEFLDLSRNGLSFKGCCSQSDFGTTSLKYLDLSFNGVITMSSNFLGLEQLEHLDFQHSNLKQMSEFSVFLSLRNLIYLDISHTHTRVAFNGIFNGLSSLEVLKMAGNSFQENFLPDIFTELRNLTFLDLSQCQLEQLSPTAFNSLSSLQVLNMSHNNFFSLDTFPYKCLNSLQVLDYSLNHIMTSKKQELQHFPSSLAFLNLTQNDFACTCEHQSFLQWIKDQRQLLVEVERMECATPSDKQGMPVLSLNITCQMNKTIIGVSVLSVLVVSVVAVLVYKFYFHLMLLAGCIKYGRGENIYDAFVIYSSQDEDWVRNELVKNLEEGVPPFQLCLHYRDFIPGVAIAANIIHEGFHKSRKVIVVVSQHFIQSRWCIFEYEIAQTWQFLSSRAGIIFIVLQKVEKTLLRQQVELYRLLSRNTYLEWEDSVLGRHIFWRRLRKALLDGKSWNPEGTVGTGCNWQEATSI
Target sequence (Q99836 whole entry, looked up): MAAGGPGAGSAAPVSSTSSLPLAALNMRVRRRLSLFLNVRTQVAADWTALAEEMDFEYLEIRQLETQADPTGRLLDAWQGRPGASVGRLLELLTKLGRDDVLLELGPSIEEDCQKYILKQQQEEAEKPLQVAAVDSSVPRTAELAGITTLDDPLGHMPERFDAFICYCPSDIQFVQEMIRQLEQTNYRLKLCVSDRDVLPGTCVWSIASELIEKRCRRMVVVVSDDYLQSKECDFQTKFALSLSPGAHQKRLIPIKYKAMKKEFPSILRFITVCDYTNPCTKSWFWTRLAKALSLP
NOD2-RIPK2 inh: NOD2-RIPK2 binding disruptors in cells, primary screen, fluorescence, CHO cells, BLA complementation; Receptor-interacting serine/threonine-protein kinase 2 (Homo sapiens), O43353; 360,000 compounds, 0.38% hits; CCF4 ratio; inhibition, % at 4.98 µM; in the data active = inhibition above about 21%
ABHD5 PLIN5 PPI: ABHD5-PLIN5 interaction inhibitors, primary screen, cell lysate, split luciferase complementation, luminescence; Perilipin-5 (Homo sapiens) + 1-acylglycerol-3-phosphate O-acyltransferase ABHD5 (Homo …; Split G. princeps luciferase complementation, 4 h; inhibition, % at 4 µM; 360,000 compounds, 0.78% hits; AID 602281, 2012;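 active = inhibition above the mean inhibition across every tested compound plus 3 SD, cut at about 22% in these data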
TLR4 MyD88 cnf: TLR4-MyD88 association inhibitors, retest, confirmation, cell-based, HeLa CL3-4, BLA complementation, FRET ratio; inhibition, % at 8.4 µM; 350 compounds, 50% hits; shares compounds with TLR4-MyD88 BLA; CCF4 FRET ratio;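 active = mean inhibition across three repeat runs above about 25% carried over from the earlier screen, limit read from the data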
BLA inhibitor ct: inhibits beta-lactamase activity, counter-screen to TLR4-MyD88 binding inhibitors; shares compounds with TLR4-MyD88 BLA; HeLa BLA reporter, CCF4 FRET ratio; inhibition, % at 8.4 µM; 350 compounds, 63% hits; AID 1237;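 active = mean inhibition over three repeats above about 26% taken from the earlier screen, limit read from the data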;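 also: HeLa cells stably expressing beta-lactamase reporter as counterscreen for TLR4-MyD88 inhibitors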
TLR9-MyD88 conf: TLR9-MyD88 association inhibitors, retest, confirmation, cell-based, CHO, BLA complementation, fluorescence, triplicate. shares compounds with TLR9-MyD88 block. CCF4 FRET ratio. inhibition, % at 4.98 µM. 680 compounds, 51% hits;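 active = mean inhibition across three repeats above about 21% taken from the earlier screen, limit read from the data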;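 also: blue over green emission ratio reports constitutive TLR9 MyD88 association via BLA complementation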
BLA counter-1: beta-lactamase reporter inhibitors in CHO cells, artefact control for TLR9-MyD88 binding inhibitor project, cell-based, fluorescence. shares compounds with TLR9-MyD88 block. CHO-BLA cells, CCF4 FRET ratio, BLA reporter. inhibition, % at 4.98 µM. 680 compounds, 7% hits. AID 540251, 2011;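 active = mean inhibition above a 50% cutoff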;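 also: counterscreen of TLR9-MyD88 hits on CMV-driven BLA in CHO-K1 cells; higher means less blue over green ratio so more BLA blockade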
TLR9 CHO cytotox: CHO cell viability loss – luminescence, single concentration, cytotoxicity control for TLR9-MyD88 binding inhibitor project. inhibition, % at 4.98 µM. 680 compounds, 39% hits. TLR9-MyD88 CHO cells cytotoxicity. AID 588336, 2011. shares compounds with TLR9-MyD88 block; in the data active = inhibition above about 11%
ABHD5-PLIN5 conf: ABHD5-PLIN5 interaction inhibitors, confirmation, biochemical, luminescence | shares compounds with ABHD5 PLIN5 PPI | inhibition, % at 4 µM | 2,200 compounds, 67% hits | AID 651612, 2012; in the data active = inhibition above about 23%
HNF4 split-luc: HNF4 dimerization inhibitors, counter-screen for ABHD5-PLIN5 interaction inhibitor project, biochemical, split-luciferase complementation, luminescence; shares compounds with ABHD5 PLIN5 PPI; inhibition, % at 4 µM; 2,200 compounds, 77% hits; AID 651674, 2012;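 active = mean inhibition across replicate wells exceeding the computed hit threshold, cut at about 13% in these data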;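 also: light from luciferase halves that rejoin when HNF4 fusion proteins dimerize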
NOD2-RIPK2 conf: NOD2-RIPK2 binding disruptors, retest, confirmation, fluorescence, CHO cells, BLA complementation, triplicate | shares compounds with NOD2-RIPK2 inh | AID 624370, 2012 | inhibition, % at 4.98 µM | 1,200 compounds, 70% hits | CCF4 FRET;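 active = mean inhibition across replicates above a set limit taken from the earlier primary screen, cut at about 21% in these data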
BLA counter-2: hits BLA reporter in NOD2-RIPK2 inhibitor counterscreen; shares compounds with NOD2-RIPK2 inh; inhibition, % at 4.98 µM; CHO BLA reporter, CCF4 FRET ratio; 1,200 compounds, 57% hits;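 active = mean inhibition above the low-control mean inhibition plus three low-control SD, cut at about 11% in these data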
Each line names hits and unclear results; the compound was inactive in the other large screens (follow-up assays come after a bar, where shown).

Cn1c(Cl)cnc1C1CC(=O)c2cc(Cl)ccc2O1 (stereo not drawn)	TLR4-MyD88 BLA 26.9, ABHD5 PLIN5 PPI 32.5 | TLR4 MyD88 cnf inactive | BLA inhibitor ct inactive | ABHD5-PLIN5 conf inactive | HNF4 split-luc 48.7
O=C(C1CCCC1)N1CCN(S(=O)(=O)c2ccc(Cl)cc2)CC1	none (no result: TLR4-MyD88 BLA)
Oc1ccc(Cl)cc1/C=C/c1ccc2cccc(O)c2n1	none
COc1cc(/C=C2\SC(=Nc3ccccc3)N(CCc3c[nH]c4ccccc34)C2=O)ccc1OC(C)C(=O)O (stereo not drawn)	none
O=[N+]([O-])c1ccc(-c2nc(-c3cccs3)c(-c3cccs3)[nH]2)cc1	TLR9-MyD88 block 30.5, TLR4-MyD88 BLA 28.0, NOD2-RIPK2 inh 32.9 | TLR4 MyD88 cnf inactive | BLA inhibitor ct 48.8 | TLR9-MyD88 conf inactive | BLA counter-1 inactive | TLR9 CHO cytotox inactive | NOD2-RIPK2 conf 36.0 | BLA counter-2 37.2
CCOC(=S)SCC(=O)N1CCc2cc(OC)ccc2C1C1C(=O)CCCC1=O (stereo not drawn)	none
CCOC(=O)c1ccc(NC(=O)Cn2ncc(Cl)c(Cl)c2=O)cc1	TLR9-MyD88 block 26.7, TLR4-MyD88 BLA 27.4, NOD2-RIPK2 inh 51.8 | TLR4 MyD88 cnf 37.4 | BLA inhibitor ct inactive | TLR9-MyD88 conf 24.4 | BLA counter-1 inactive | TLR9 CHO cytotox 98.9 | NOD2-RIPK2 conf 65.5 | BLA counter-2 14.4
Cc1ccc(C2=NS(=O)(=O)N(C)C(C(=O)NC3CCCCC3)=C2)cc1	none (no result: TLR4-MyD88 BLA)
O=C1c2cccc3c(N4CCCCC4)ccc(c23)C(=O)N1c1cccc(O)c1	TLR9-MyD88 block 42, TLR4-MyD88 BLA 50, NOD2-RIPK2 inh 54 | TLR4 MyD88 cnf 35 | BLA inhibitor ct 55 | TLR9-MyD88 conf 35 | BLA counter-1 inactive | TLR9 CHO cytotox 11 | NOD2-RIPK2 conf 61 | BLA counter-2 68
COc1ccc(NC(=O)CN(C)C(=O)CCCc2nc3ccccc3c(=O)[nH]2)cc1	none (no result: TLR4-MyD88 BLA)
O=C(OCCN1C(=O)c2cccc3c(N4CCOCC4)ccc(c23)C1=O)c1ccccc1Cl	TLR9-MyD88 block 40, TLR4-MyD88 BLA 41, NOD2-RIPK2 inh 53 | TLR4 MyD88 cnf 46 | BLA inhibitor ct 65 | NOD2-RIPK2 conf 54 | BLA counter-2 60
Cc1ccc(CN2CCNC(=O)C2CC(=O)NCCCn2nnc3ccccc32)cc1 (stereo not drawn)	none (no result: TLR4-MyD88 BLA)
Cc1ccc(C(=O)OCn2ncc(Cl)c(Cl)c2=O)cc1	TLR9-MyD88 block 29.7, TLR4-MyD88 BLA 54.5, NOD2-RIPK2 inh 66.2 | TLR4 MyD88 cnf 62.4 | BLA inhibitor ct inactive | TLR9-MyD88 conf 27.1 | BLA counter-1 inactive | TLR9 CHO cytotox 98.4 | NOD2-RIPK2 conf 85.0 | BLA counter-2 inactive
CCC(C)(C)NC(=O)c1ccc(Sc2nncn2C)c([N+](=O)[O-])c1	none
CCN(CC)c1ccc2cc(-c3nc4ccccc4n3C)c(=O)oc2c1	TLR9-MyD88 block 33, TLR4-MyD88 BLA 49, NOD2-RIPK2 inh 44 | TLR4 MyD88 cnf 58 | BLA inhibitor ct 87 | TLR9-MyD88 conf 41 | BLA counter-1 inactive | TLR9 CHO cytotox 39 | NOD2-RIPK2 conf 69 | BLA counter-2 75
CCCCCCn1c(=O)[nH]c2nc3cc(N)c(C)cc3nc2c1=O	TLR9-MyD88 block 32, TLR4-MyD88 BLA 28, NOD2-RIPK2 inh 42 | TLR4 MyD88 cnf inactive | BLA inhibitor ct 43 | TLR9-MyD88 conf inactive | BLA counter-1 inactive | TLR9 CHO cytotox inactive | NOD2-RIPK2 conf 45 | BLA counter-2 49
CN(C)S(=O)(=O)c1cccc(NC(=O)COC(=O)c2ccc3ccccc3n2)c1	none (no result: TLR4-MyD88 BLA)
Oc1c(Cl)cc(Cl)cc1/C=C/c1ccc2cccc(O)c2n1	TLR9-MyD88 block 27, TLR4-MyD88 BLA 34, NOD2-RIPK2 inh 37 | TLR4 MyD88 cnf inactive | BLA inhibitor ct 43 | TLR9-MyD88 conf inactive | BLA counter-1 inactive | TLR9 CHO cytotox inactive | NOD2-RIPK2 conf 47 | BLA counter-2 54
C=CCC1(NC(C)c2ccccc2)CCCCC1 (stereo not drawn)	none
Cn1ccnc1-c1ccc(-c2nccn2C)cc1	none (no result: TLR4-MyD88 BLA)
CC(C)N(C(C)C)S(=O)(=O)c1ccc(Cl)nc1	none
O=S(=O)(c1ccc(Br)c2nsnc12)N1CCOCC1	TLR9-MyD88 block 27.5, TLR4-MyD88 BLA 56.5, NOD2-RIPK2 inh 56.1 | TLR4 MyD88 cnf 54.2 | BLA inhibitor ct 75.8 | TLR9-MyD88 conf inactive | BLA counter-1 inactive | TLR9 CHO cytotox 13.6 | NOD2-RIPK2 conf 54.1 | BLA counter-2 20.1
COc1ccc(C2=CC(c3ccc(Cl)cc3)n3cnnc3N2)cc1OC (stereo not drawn)	TLR9-MyD88 block 50.1, TLR4-MyD88 BLA 39.0, NOD2-RIPK2 inh 47.4 | TLR4 MyD88 cnf 26.1 | BLA inhibitor ct 49.4 | TLR9-MyD88 conf inactive | BLA counter-1 inactive | TLR9 CHO cytotox inactive | NOD2-RIPK2 conf inactive | BLA counter-2 inactive
CSc1nc(SCCO)c2sc3nc(-c4ccco4)c4c(c3c2n1)CC(C)(C)OC4	none
COCCN(CC(=O)NC1CCCCC1)C(=O)/C=C/C(=O)c1ccc(OC)cc1O	TLR4-MyD88 BLA 31, NOD2-RIPK2 inh 50, ABHD5 PLIN5 PPI 62 | TLR4 MyD88 cnf 27 | BLA inhibitor ct inactive | ABHD5-PLIN5 conf 102 | HNF4 split-luc 106 | NOD2-RIPK2 conf 91 | BLA counter-2 12
